Measured values published in PubChem BioAssay (NCATS).
Results filed as inconclusive are left out. Active and inactive are the calls of the source. The call rests on the fitted dose curve.

Tests used:
[1] = Primary qHTS for inhibitors of SARS-S pseudo-typed particle cell entry (AID 1479145); conditions: SARS-S pseudotyped particle cell entry, luciferase reporter; series mostly up to 57.1 µM; further: nearly all actives have a fitted effect of over 45% in size
[2] = Primary qHTS for Huh7 cytotoxicity: counterscreen for inhibitors of MERS-S pseudotyped particle cell entry (AID 1479147); conditions: cell viability read-out; series mostly up to 57.1 µM
[3] = Primary qHTS for inhibitors of MERS-S pseudo-typed particle cell entry (AID 1479149); conditions: MERS-S pseudotyped particle entry, luciferase; series mostly up to 57.1 µM; further: nearly all actives have a fitted effect of over 60% in size
[4] = Primary qHTS for Vero E6 cytotoxicity: counterscreen for inhibitors of SARS-S pseudo-typed particle cell entry (AID 1479150); conditions: cell viability; series mostly up to 57.1 µM

Measured: Potency

COC(=O)Nc1nc2ccc(Sc3ccccc3)cc2[nH]1
inactive: all assays above

O=C1C(CCS(=O)c2ccccc2)C(=O)N(c2ccccc2)N1c1ccccc1 (stereo unspecified)
inactive: all assays above

CCC(C(=O)OCCN1CCOC(c2ccccc2)C1C)c1ccccc1 (stereo unspecified)
inactive: all assays above

CC(C(=O)O)c1ccc2c(c1)Cc1cccnc1O2 (stereo unspecified)
inactive: all assays above

Oc1ccc(C(O)CNCCCCCCNCC(O)c2ccc(O)c(O)c2)cc1O (stereo unspecified)
inactive: all assays above

Cc1ccc(C(=O)Oc2ccc(C(O)CNC(C)(C)C)cc2OC(=O)c2ccc(C)cc2)cc1 (stereo unspecified)
inactive: all assays above

O=C(O)CCC(=O)Nc1ccc(S(=O)(=O)Nc2nccs2)cc1
inactive: all assays above

CC(C)(C)C(=O)C(Oc1ccc(Cl)cc1)n1ccnc1 (stereo unspecified)
inactive: all assays above

CC1(C)O[C@@H]2C[C@H]3[C@@H]4C[C@H](F)C5=CC(=O)C=C[C@]5(C)[C@H]4[C@@H](O)C[C@]3(C)[C@]2(C(=O)CO)O1
inactive: all assays above

Nc1c(CC(=O)O)cccc1C(=O)c1ccc(Br)cc1
inactive: all assays above

COc1cc(O)c(C(=O)c2ccccc2)cc1S(=O)(=O)O
inactive: all assays above

OC1C(O)C(O)C(O)C(O)C1O (stereo unspecified)
inactive: all assays above

CC(C)c1cc2c(cc1S(=O)(=O)O)[C@@]1(C)CCC[C@@](C)(C(=O)O)[C@@H]1CC2
inactive: all assays above

N[C@H]1CN(c2c(F)cc3c(=O)c(C(=O)O)cn(C4C[C@@H]4F)c3c2Cl)CC12CC2 (stereo partly specified)
inactive: all assays above

CCOC(=O)OC(C)OC(=O)[C@@H]1N2C(=O)[C@@H](NC(=O)[C@H](N)c3ccccc3)[C@H]2SC1(C)C (stereo partly specified)
inactive: all assays above

CC(=C(CCOC(=O)C(C)C)SSC(CCOC(=O)C(C)C)=C(C)N(C=O)Cc1cnc(C)nc1N)N(C=O)Cc1cnc(C)nc1N
inactive: all assays above

CC(C(O)c1ccc(O)cc1)N1CCC(Cc2ccccc2)CC1 (stereo unspecified)
inactive: all assays above

NC(N)=NC(=O)c1nc(Cl)c(N)nc1N
inactive: all assays above

CCCCCC1Nc2cc(C(F)(F)F)c(S(N)(=O)=O)cc2S(=O)(=O)N1 (stereo unspecified)
inactive: all assays above

CCCN(CCC)C(=O)C(CCC(=O)O)NC(=O)c1ccccc1 (stereo unspecified)
inactive: all assays above

CC1(C)S[C@@H]2[C@H](N=CN3CCCCCC3)C(=O)N2[C@H]1C(=O)O
inactive: all assays above

N[C@@H](CSCCCO)C(=O)O
inactive: all assays above

CCCOc1ccc2nc(NC(=O)OC)[nH]c2c1
inactive: all assays above

CCO[C@@H]1O[C@H](C(COCc2ccccc2)OCc2ccccc2)[C@H](OCc2ccccc2)[C@H]1O (stereo partly specified)
inactive: all assays above

N[C@H](Cc1c[nH]c2ccccc12)C(=O)O
inactive: all assays above

CN1C(=O)CC(c2ccccc2)C1=O (stereo unspecified)
inactive: all assays above

Nc1ccc(S(=O)(=O)Nc2nccs2)cc1
inactive: all assays above

CC1(C)[C@@H]2CC[C@@]1(C)C(=O)C2
inactive: all assays above

Cc1c(N(C)C)c(=O)n(-c2ccccc2)n1C
inactive: all assays above

N#Cc1cc(NC(=O)C(=O)O)c(Cl)c(NC(=O)C(=O)O)c1
inactive: all assays above

CC(C)(C)C(=O)OCOC(=O)[C@@H]1N2C(=O)[C@@H](NC(=O)[C@H](N)c3ccccc3)[C@H]2SC1(C)C
inactive: all assays above

CCCc1ncc(C[n+]2ccccc2C)c(N)n1
inactive: all assays above

O=C(OCC(COC(=O)c1cccnc1)(COC(=O)c1cccnc1)COC(=O)c1cccnc1)c1cccnc1
inactive: all assays above

CC1(C)O[C@@H]2C[C@H]3[C@@H]4C[C@H](F)C5=CC(=O)CC[C@]5(C)[C@H]4[C@@H](O)C[C@]3(C)[C@]2(C(=O)CO)O1
inactive: all assays above

CNC(=O)c1c(I)c(NC(=O)CCCCC(=O)Nc2c(I)c(C(=O)O)c(I)c(C(=O)NC)c2I)c(I)c(C(=O)O)c1I
inactive: all assays above

c1ccc([C@H]2CN3CCSC3=N2)cc1
inactive: all assays above

O=[N+]([O-])c1nccn1CO[C@@H](CO)[C@H](O)CO
inactive: all assays above

CC[C@H](NC(C)C)[C@H](O)c1ccc(O)c2[nH]c(=O)ccc12
inactive: all assays above

COCCc1ccc(OCC(O)CNC(C)C)cc1 (stereo unspecified)
inactive: all assays above

C[C@@H]1C[C@H]2[C@@H]3CCC4=CC(=O)C=C[C@]4(C)[C@@]3(F)[C@@H](O)C[C@]2(C)[C@@]1(O)C(=O)COC(=O)c1ccncc1
inactive: all assays above

C[C@]12CCC(=O)C=C1CC[C@@H]1[C@@H]2[C@@H](O)C[C@@]2(C)[C@H]1CC[C@]2(O)C(=O)CO
inactive: all assays above

CC(=O)N(CC(O)CN(C(C)=O)c1c(I)c(C(=O)NCC(O)CO)c(I)c(C(=O)NCC(O)CO)c1I)c1c(I)c(C(=O)NCC(O)CO)c(I)c(C(=O)NCC(O)CO)c1I (stereo unspecified)
inactive: all assays above

CCOc1ccc2nc(S(N)(=O)=O)sc2c1
inactive: all assays above

Cc1nc(C2CCCCC2)c(-c2ccc(S(N)(=O)=O)c(F)c2)o1
inactive: all assays above

C[C@]1(Cn2ccnn2)[C@H](C(=O)O)N2C(=O)C[C@H]2S1(=O)=O
inactive: all assays above

CCCCCOc1ccc(C2SC(=O)NC2=O)cc1OCC (stereo unspecified)
inactive: all assays above

CCCCC[C@H](O)C=C[C@H]1[C@H](O)CC(=O)[C@H]1CC=CCCCC(=O)O
inactive: all assays above

OCC(CO)N[C@H]1C[C@](O)(CO)[C@@H](O)[C@H](O)[C@H]1O
inactive: all assays above

CCCCOc1ccc(CC(=O)NO)cc1
inactive: all assays above

NC(=O)CCCCC1CCSS1 (stereo unspecified)
inactive: all assays above

C[C@H]1COc2c(C3(N)CC3)c(F)cc3c(=O)c(C(=O)O)cn1c23
inactive: all assays above

CCn1cc(C(=O)O)c(=O)c2cc(F)c(N3CCNCC3)nc21
inactive: all assays above

Cc1ccc(O)cc1
inactive: all assays above

COc1ccc2c(c1OC)C(=O)O[C@@H]2[C@H]1c2c(cc3c(c2OC)OCO3)CCN1C
inactive: all assays above

C=CC[N+]1([C@H]2C[C@H]3[C@@H]4CC[C@H]5C[C@H](OC(C)=O)[C@@H](N6CCCCC6)C[C@]5(C)[C@H]4CC[C@]3(C)[C@H]2OC(=O)CC)CCCCC1
inactive: all assays above

CNC(=O)c1cnn(-c2nc(N)c3ncn([C@@H]4O[C@H](CO)[C@@H](O)[C@H]4O)c3n2)c1
inactive: all assays above

CCCCC/C=C\C/C=C\CCCCCCCC(=O)NC(C)c1ccccc1 (stereo unspecified)
inactive: all assays above

OC[C@H]1O[C@@H](O[C@@H]2[C@@H](CO)O[C@](O)(CO)[C@H]2O)[C@H](O)[C@@H](O)[C@H]1O
inactive: all assays above

COc1ccc(CN(CCN(C)C)c2ncccn2)cc1
inactive: all assays above

OC(CCN1CCCCC1)(c1ccccc1)C1CC2C=CC1C2 (stereo unspecified)
inactive: all assays above

CCC1Nc2cc(Cl)c(S(N)(=O)=O)cc2S(=O)(=O)N1 (stereo unspecified)
inactive: all assays above

O=C(NN1CCCC1)NS(=O)(=O)c1ccc(Cl)cc1
inactive: all assays above

Nc1ccc(N=Nc2ccccc2)c(N)n1
inactive: all assays above

CC1(C)OC[C@@H](COC(=O)CCc2ccc(OC[C@@H](O)CNCCNC(=O)N3CCOCC3)cc2)O1
inactive: all assays above

C[N+](C)(C)CCCCCCCCCC[N+](C)(C)C
inactive: all assays above

COC(=O)C1=C(C)NC(COC(N)=O)=C(C(=O)OC(C)C)C1c1cccc(Cl)c1Cl (stereo unspecified)
inactive: all assays above

CCCc1cc(C(N)=S)ccn1
inactive: all assays above

CC(O)Cn1cnc2c1c(=O)n(C)c(=O)n2C (stereo unspecified)
inactive: all assays above

CC(=O)Oc1c(C)c(C)c2c(c1C)CC[C@@](C)(CCC[C@H](C)CCC[C@H](C)CCCC(C)C)O2
inactive: all assays above
